According to PubChem BioAssay AID504607 (Sanford-Burnham Center for Chemical Genomics, 2011):
The whole screen tested about 6,200 compounds, of which about 4,800 (77%) were called active. So high a share suggests a set chosen from earlier hits. These entries were drawn from the full list. A number with no mark means an inactive call.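 Rule for the calls: active = mean inhibition at 8 µM reaching about 37%, which flags the compound as non-specific (limit read from the data); inactive = the rest.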

Assay: luminescence decrease from intact luciferase reporter – cell-based, single concentration, SaOS-2, counter-screen for Mdm2/MdmX interaction inhibitor project, confirmation (AID 504607);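 note: p53-null SaOS-2 cells with luciferase driven by a doxycycline-inducible promoter; compound on cells about two nights before reading with doxycycline added after day one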
Conditions: SaOS-2 full-length luciferase counterscreen, at 8 µM, stronger effect = higher value

Row | Compound | inhibition
1 | CN(Cc1ccccc1)CC(O)COc1ccc(CNCc2cc3ccccc3s2)cc1 (configuration not stated) | 79.3% (active)
2 | Cc1cc(C)c2[nH]c(=O)c(CN(Cc3ccccc3)C(=S)NCCCN(C)C)cc2c1 | 58.1% (active)
3 | CC[C@]1(C(=O)OC)[C@H]2C(=O)N(Cc3ccccc3)C(=O)[C@H]2[C@H]2CN=C(SCc3ccc(Cl)cc3)N21 | 52.2% (active)
4 | COC(=O)c1sc(-c2ccc(C(C)(C)C)cc2)cc1NC(=O)/C=C/C(=O)O | 55.9% (active)
5 | Oc1ccc(Br)cc1/C=N/Nc1ccccn1 | 20%
6 | O=C(/C=C/c1ccc(Cl)c([N+](=O)[O-])c1)c1ccc(O)cc1 | 59.3% (active)
7 | Oc1cccc(/C=N/Nc2ccc(Cl)nn2)c1O | 45.7% (active)
8 | COc1ccc2cc1Oc1ccc(cc1)C[C@H]1c3cc(c(OC)cc3CCN1C)Oc1c(O)c(OC)cc3c1[C@H](C2)N(C)CC3 | 51.1% (active)
9 | O=C(NC(Nc1nc2ccc([N+](=O)[O-])cc2s1)(C(F)(F)F)C(F)(F)F)c1ccccc1 | 8.11%
10 | CCn1cc(CN2CCC(C(=O)Nc3cccc(-c4cccc(Cl)c4)c3)CC2)c(C)n1 | 74.2% (active)
11 | CCOC(=O)Nc1ccc2c(c1)N(C(=O)CCCl)c1ccccc1[S@]2=O | 54% (active)
12 | C=CCSc1nsc(NC(=O)Nc2cccc(C(C)=O)c2)n1 | 21.9%
13 | Cc1cc(CNC(=O)c2cccc([N+](=O)[O-])c2)c2ccccc2n1 | 41.5% (active)
14 | CN1CCN(CCCNC(=O)c2ccc(/C=C3\Oc4ccccc4N(Cc4ccc(Cl)cc4)C3=O)cc2)CC1 | 62.6% (active)
15 | O=C(CSc1nc(Nc2ccccc2)nc(N2CCOCC2)n1)Nc1cc(Cl)ccc1O | 65.1% (active)
16 | CC(NC(=O)Nc1ccccc1)C(c1cccs1)N1CCN(c2ccccc2)CC1 (configuration not stated) | 58% (active)
17 | COc1cccc2sc(N(CCCN(C)C)C(=O)CCS(=O)(=O)c3ccccc3)nc12 | 21.2%
18 | COc1cccc(/C=N/Nc2cc(C)nc(-c3ccccc3O)n2)c1O | 55.6% (active)
19 | COc1ccc(/C=C/C(=O)Nc2ccc(C34CC5CC(CC(O)(C5)C3)C4)cc2)cc1OC | 85.7% (active)

Row | Compound | inhibition
20 | N#Cc1ccc(C(=O)Nc2nc(-c3cccs3)c(C(=O)C(F)(F)F)s2)cc1 | 54.4% (active)
21 | CN(c1ccccc1)S(=O)(=O)c1cc(C(=O)N2CCN(c3ncccn3)CC2)ccc1Cl | 83.9% (active)
22 | Clc1ccc2c(c1)C1=C(C(c3ccncc3)O2)C(c2ccc(Br)cc2)n2ncnc2N1 (configuration not stated) | 67.2% (active)
23 | Cc1ccc2nc(-c3ccncc3)cc(C(=O)Nc3ccc4c(c3)OCCO4)c2c1 | 44.2% (active)
24 | CCN1/C(=C\c2ccc3ccccc3[n+]2CC)Sc2cc(C)ccc21 | 25%
25 | CCCCn1c(-c2cccc(C)c2)nc2cc3[nH]c(=O)c(C(C)C)nc3cc21 | 91.6% (active)
26 | COc1cc(NC(=O)c2[nH]cnc2C(N)=O)cc(C(=O)Nc2cccc(C(F)(F)F)c2)c1 | 50% (active)
27 | CCOc1cc(/C=C/c2nc3ccccc3c(=O)[nH]2)cc(Br)c1OC | 57.5% (active)
28 | CN(C)CC(O)COc1ccc(C(C)(C)c2ccc(OCC(O)CN(C)C)cc2)cc1 (configuration not stated) | 56.8% (active)
29 | Cc1cccc(Nc2nc3c(S(=O)(=O)c4ccccc4)nnn3c3ccccc23)c1C | 94.3% (active)
30 | CCc1ccc2c(c1)C1(NN=C(c3ccccc3)S1)C(=O)N2 (configuration not stated) | 40.3% (active)
31 | CCc1nc(C)cn1S(=O)(=O)c1cc([N+](=O)[O-])ccc1Cl | 103% (active)
32 | O=C1NC[C@@H](c2ccccc2)OC(=O)[C@H](Cc2ccc(F)cc2)CC/C=C/C[C@H]1CC(=O)N(CCO)Cc1ccccc1 | 79% (active)
33 | O=C(Nc1ccncc1)c1c(F)cccc1F | 38.9% (active)
34 | Cc1ccc2[nH]c(=O)c(CN(CCCN(C)C)C(=O)Nc3cccc(Cl)c3)cc2c1 | 66.6% (active)
35 | Cc1oc2c(c1C(=O)N1CCOCC1)C(=O)c1ccccc1C2=O | 56.8% (active)
36 | COc1ccc(CNC(=O)C[C@H]2C[C@H](C(=O)N3CCOCC3)[C@@]3(CCC4CCCC4)c4[nH]c5ccc(Cl)cc5c4CCN3C2=O)cc1OC | 39.6% (active)
37 | O=C(CN1C(=O)c2ccccc2S1(=O)=O)N1CCc2ccccc21 | 15.9%
38 | COc1ccc(CCn2c(=N)c(C(=O)NCC3CCCO3)cc3c(=O)n4cccc(C)c4nc32)cc1OC (configuration not stated) | 54% (active)

Row | Compound | inhibition
39 | O=C(CC(O)(C(F)(F)F)C(F)(F)F)Nc1ccc(Cl)c(Cl)c1 | 58.1% (active)
40 | CN(NC(=O)c1ccccc1F)c1nc(C(F)(F)F)nc2ccccc12 | 63.5% (active)
41 | COc1ccc(-c2cc(C(F)(F)F)nc(S(C)(=O)=O)n2)cc1OC | 24.3%
42 | Fc1ccccc1/C=C1\CCCC2=C1Nc1ncnn1C2c1ccccc1F (configuration not stated) | 3.26%
43 | Cc1ccc(C)c(N2CCN(C(=O)CCCCCn3c(=S)[nH]c4ccc(N5CCOCC5)cc4c3=O)CC2)c1 | 60.1% (active)
44 | Cc1nc2ccccc2nc1N/N=C/c1ccc(O)cc1O | 46.2% (active)
45 | CC(=O)c1ccc(S(=O)(=O)N2CCN(C(=O)/C=C/c3ccc4ccccc4n3)CC2)cc1 | 46.9% (active)
46 | CC[C@]1(O)CC2CN(CCc3c([nH]c4ccccc34)[C@@](C(=O)OC)(c3cc4c(cc3OC)N(C=O)[C@H]3[C@@](O)(C(=O)OC)[C@H](OC(C)=O)[C@]5(CC)C=CCN6CC[C@]43[C@@H]65)C2)C1 (some centres not stated) | 102% (active)
47 | COc1ccc(NC(=O)/C(Cl)=C(/Cl)S(=O)Cc2ccc(C)cc2)cn1 (configuration not stated) | 0.18%
48 | Cc1c(CN2CCC(CO)(CCOc3ccccc3)CC2)[nH]c2ccc(Cl)cc12 | 53.7% (active)
49 | O=[N+]([O-])/C=C/c1ccc2c(ccn2Cc2ccccc2)c1 | 49% (active)
50 | O=C(CSc1cccc2cccnc12)N/N=C/c1cccnc1 | 68.1% (active)
51 | CCSc1nsc(NC(=O)Nc2cccc(C(C)=O)c2)n1 | 41% (active)
52 | COc1ccc(-c2nc(-c3ccccc3)no2)c(OC)c1 | 95.8% (active)
53 | CCOC(=O)c1c(NC(=O)c2ccc(S(=O)(=O)N(C)CC3CCCO3)cc2)sc2c1CC(C)(C)NC2(C)C (configuration not stated) | 62.7% (active)
54 | CC(=O)Nc1ccc(NC(=O)C(C)OC(=O)c2ccccc2C(=O)c2ccc(Cl)c([N+](=O)[O-])c2)cc1 (configuration not stated) | 52.9% (active)
55 | Cc1ccc(-c2nn(C(C)(C)C)c3ncnc(N)c23)cc1 | 30.7%
56 | Cc1ccc2nc(-c3ccc(Br)cc3)cn2c1 | 133% (active)
57 | CCc1ccc(-c2cc3c(=O)n(CC(=O)NCCCN4CCN(Cc5ccccc5)CC4)nc(C)n3n2)cc1 | 60.8% (active)
